# Screening data deposited in PubChem BioAssay by several laboratories.
# Compounds with a hit are over-represented: about 9.6% of the library has one in this group of screens.
# L major viab = Leishmania major promastigote growth inhibition; inhibition, % at 10 µM; Leishmania major promastigotes, resazurin fluorescence viability; AID 1063; hit rate 9% among 200,000; in the data active means inhibition above about 50%;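 further: promastigotes grown with compound for 44 hours at 28 °C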
# HCT116 bCat-KO = beta-catenin-lacking colon tumor cell growth suppression | HCT116 beta-catenin knockout viability, CellTiter-Glo, 60 h; stronger effect = lower value | viability, % at 10 µM | hit rate 1.5% among 140,000 | AID 818;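 active means viability at or under a set limit, the compound median less 4 SD, cut at about 6% in these data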;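 further: 0% = Hyamine 1622 control at 20 µM and 100% = untreated cell control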
# Autophagy mod = modulators of autophagy; MEF GFP-LC3 puncta imaging; test concentration mostly 10 µM; calls only at 10 µM (by protocol); hit rate 0.98% among 190,000;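 active means percentage of spot-positive cells more than 3 SD above its plate mean, without a fluorescence outlier flag or 80% toxicity; inconclusive means no clear call, values can overlap the other calls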;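 further: spot-positive cell cutoff set from DMSO-treated cells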
# Ins promoter up = MIN6 insulin promoter up-regulation; z-score at 5 µM; hit rate 0.3% among 190,000; MIN6 insulin promoter-GFP reporter, high-content imaging; stronger effect = higher value; AID 1625;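 active means z-score above 3 at 5 µM with at least 500 cells counted in the well; inconclusive means wells under 500 cells, flagged as cytotoxic or low count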
# Insulin prom inh = TRM-6 insulin promoter activity inhibition; TRM-6 cells (human fetal islet line), insulin promoter-eGFP reporter, imaging; reporter expression induced with tamoxifen; inhibition, % at 2 µM; hit rate 0.9% among 130,000; AID 1273;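 active means inhibition above the mean plus 3 SD, with well images judged a real hit on visual review, cut at about 60% in these data, passing the limit was not always enough; inconclusive means inhibition over the cutoff but images rejected on review; inactive means inhibition not above the cutoff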
# HCT116 PTEN-null = growth suppressors of cells with PTEN tumor suppressor deletion; HCT116 PTEN-null viability, CellTiter-Glo, 60 h; stronger effect = lower value; viability, % at 10 µM; hit rate 1.2% among 140,000; AID 827;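 active means viability at or below a set limit, 4 SD under the median of all tested compounds, cut at about 3.7% in these data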;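 further: PTEN knockout HCT116 line with beta catenin targeted HCT116 as companion control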
# * = called active by the depositor; i = inactive; u = inconclusive; x = not tested or not shown.
SMILES,L major viab,HCT116 bCat-KO,Autophagy mod,Ins promoter up,Insulin prom inh,HCT116 PTEN-null
Nc1c(C(=O)Nc2ccccc2)sc2nc(-c3cccnc3)ccc12,x,x,x,1.07,x,x
CN(c1ccc(OCC(=O)Nc2ccc3[nH]c(=O)[nH]c3c2)cc1)S(=O)(=O)c1ccc(Cl)cc1,-3.5,96.1,i,0.32,-26.1,111.0
CCOC(=O)c1c(NC(=O)C2=C(C)NC(=S)NC2c2ccc(F)cc2)sc(C)c1C (configuration not stated),82.0*,70.3,i,0.02,-13.3,51.3
COC(=O)c1sccc1NC(=S)Nc1ccc(F)cc1,-4.2,89.3,i,0.09,-26.5,89.5
CC(NC(=O)C1CC=CCC1C(=O)O)C1CC2CCC1C2 (configuration not stated),-5.5,89.0,i,-0.26,-51.3,103.7
COC(=O)C1=C(C)N(c2ccccc2)C(=S)NC1c1ccccc1C(F)(F)F (configuration not stated),69.8*,x,i,0.13,9.1,x
CCOC(=O)C1(C)C=C(Nc2ccccc2)C(=O)N1c1ccccc1 (configuration not stated),26.8,x,i,1.68,71.4*,x
COCCCNCCOc1ccc(C(C)(C)c2ccccc2)cc1,99.7*,53.5,i,0.45,19.2,70.5
Cc1cccc(OCc2n(CC(=O)OC3CC(C)CCC3C(C)C)c3ccccc3[n+]2C)c1 (configuration not stated),100.5*,x,i,-2.52,-55.6,x
COc1cc(C(=O)NCc2nnc(SCC(=O)N3CCCCC3)o2)cc(OC)c1OC,-2.8,98.4,i,-0.67,-32.1,89.3
N#CC1=C(N)OC2=C(CCC/C2=C/c2ccoc2)C1c1ccoc1 (configuration not stated),0.1,99.0,i,0.73,-73.3,101.0
Cn1c(-c2ccccc2)cnc1SCC(=O)N1CCCc2ccccc21,76.7*,92.8,i,1.8,-26.3,96.3
Cc1ccc(-c2nc3ccccc3n3c(C)nnc23)cc1,-1.9,77.0,i,-0.52,x,78.5
COc1ccc(NS(=O)(=O)c2cc(NC(=O)c3cccs3)ccc2N2CCCC2)cc1,34.1,62.0,i,-0.62,30.8,59.5
CC1(C(=O)N/N=C/c2ccc([N+](=O)[O-])o2)CC1(Br)Br (configuration not stated),97.6*,2.6*,i,-1.2,-93.9,2.5*
COC(=O)NNC(=O)COc1cc(C)ccc1C,-7.1,79.1,i,-0.05,1.6,89.8
COc1cc(OC)c(NS(=O)(=O)c2cc(C(=O)OC(C)C(=O)NC3CC3)c(Cl)cc2Cl)cc1Cl (configuration not stated),77.9*,82.9,i,-0.13,-23.1,96.7
CN(CCCCCCCCC(=O)/C=N/O)Cc1ccccc1,87.3*,89.5,i,0.42,-30.0,94.9
Cn1c(CN2CCN(C(=O)c3ccccc3)CC2)nc2cc([N+](=O)[O-])ccc21,51.4*,90.2,i,-0.12,22.9,97.1
COc1ccc(/C=C/C(=O)c2ccc(O)cc2)cc1CN1CCOCC1,97.7*,14.2,i,0.4,10.0,12.0
O=C(c1ccc(Cl)cc1)c1ccc(OCC(O)CN2CCOCC2)cc1 (configuration not stated),63.0*,73.2,i,0.6,-9.5,74.2
OCCn1c(-c2ccc3c(c2)OCO3)csc1=Nc1ccccc1,11.2,35.9,i,-1.39,5.3,43.4
CSCCC(NS(=O)(=O)c1ccc(Cl)cc1)C(=O)OCC(=O)N(C(C)C)C(C)C (configuration not stated),4.7,98.0,i,0.8,-21.7,97.7
CCOC(=O)c1ccc(NC(=O)CSCc2ccco2)cc1,88.6*,70.6,i,0.1,-19.5,67.7
CC(C)COc1ccc(C(=O)Nc2ccc([N+](=O)[O-])cc2)cc1,2.1,x,i,-1.18,x,x
SMILES,L major viab,HCT116 bCat-KO,Autophagy mod,Ins promoter up,Insulin prom inh,HCT116 PTEN-null
COc1ccccc1S(=O)(=O)Cc1ccc(C(=O)N2CCCC2)o1,-7.3,99.0,i,1.04,x,100.2
Cc1ccc(N=Nc2c(O)n(CN3CCOCC3)c3ccccc23)cc1,-15.8,86.8,i,x,-3.1,95.2
COc1ccc(C2CC(=O)c3cnc(N4CCN(Cc5ccccc5)CC4)nc3C2)cc1 (configuration not stated),-3.3,82.6,i,0.81,-23.8,82.6
S=C(Nc1ccc(Cl)cc1)N1CCN(C2CCCCC2)CC1,80.5*,74.3,i,-0.54,x,81.0
COc1ccc(Nc2nc(N3CCCCC3)nc3ccccc23)c(OC)c1,97.2*,10.6,i,x,57.1,7.3
COc1cccc(NC(=O)NCCCSC2CCCCC2)c1,4.7,88.8,i,-0.6,-28.6,98.0
COc1cccc(-c2csc3nnc(SCC(=O)NCc4cccs4)n23)c1,-6.3,90.1,i,0.94,x,86.6
COC(=O)[C@@]1(Cc2ccc(OC)cc2)[C@H]2c3cc(C(=O)N4CCCC4)n(CCSCCO)c3C[C@H]2CN1C(=O)c1ccccc1,50.9*,79.2,i,-0.26,-100.0,76.6
CCCSC1=C(C#N)C(c2cccs2)C(C(=O)Nc2ccccc2)=C(C)N1 (configuration not stated),89.0*,71.8,i,x,-258.1,60.2
C/C(CC(=O)Nc1cc(C)ccn1)=N\NC(=O)c1cccc(C)c1,-2.0,x,i,2.16,33.3,x
O=C(NCc1ccco1)c1cccc(C(F)(F)F)c1,-1.8,x,i,x,-25.0,x
O=C(CNC(=O)c1ccc(S(=O)(=O)N2CCCC2)cc1)N/N=C/c1ccccc1Cl,94.1*,94.8,i,-0.36,x,91.7
CCOC(=O)c1c(C)nc2sc(C(=O)Nc3ccc(C(C)=O)cc3)c(N)c2c1-c1ccc(OC)cc1,95.3*,56.9,i,x,37.1,47.7
Cc1cccc(S(=O)(=O)c2c(N)n(Cc3ccco3)c3nc4ccccc4nc23)c1,77.7*,60.7,i,-0.13,-5.6,42.5
Cc1ccc(-n2ncc3c(SCC(=O)Nc4cc(C)on4)ncnc32)c(C)c1,-6.1,x,i,-1.29,22.2,x
Cc1ccccc1NC(=O)c1ccc2c(c1)OCCO2,-4.9,89.0,i,-0.22,25.0,1.9*
CCc1ccccc1NC(=O)c1ccc(CN2CCC(Cc3ccccc3)CC2)cc1,79.6*,38.0,i,0.22,-10.0,43.7
CCN(CC)S(=O)(=O)c1cc(NC(=O)c2n[nH]c(=O)c3ccccc23)ccc1C,66.0*,x,i,-0.18,x,x
Cc1cc(C)n(C(C[N+](=O)[O-])c2ccc(Cl)cc2)n1 (configuration not stated),100.3*,38.9,i,-0.37,14.3,36.1
COc1cccc(-c2ccc3c(N)c(C(=O)NC4CC4)sc3n2)c1,x,x,x,-0.98,x,x
COc1ccc(/C=C/CN2CCCC(CO)(Cc3cccc(Cl)c3)C2)cc1 (configuration not stated),97.4*,x,i,x,x,x
